Test [1] relates to Zika virus NS2B-NS3 protease (linked construct). As to the kind of experiment: Primary screen NINDS Rhodamine qHTS for Zika virus inhibitors (AID 1347160). Also: nearly all actives have a fitted effect of over 55% in size. The gist of the method: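 Purified linked NS2B-NS3 protease (NS2B hydrophilic domain joined to NS3 protease by flexible linker), 25 nM in 10 mM Tris-HCl pH 8.0, 0.01% Tween 20. Compounds titrated, 15 min preincubation at room temperature; 1.5 microM Rhodamine110 substrate, FITC fluorescence change over 15 min.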
For orientation: Quantitative high-throughput screening tests each substance at several concentrations.

Test [2] addresses Calcium and integrin-binding protein 1 (Homo sapiens) (UniProt Q99828). As to the kind of experiment: Primary qHTS for Identification of Calcium Integrin Binding Protein 1 (CIB1) Competitor (AID 1508620). Also: top concentration of the series differs between compounds; % is scaled to controls: 0 for no effect and ±100 for the full control effect. The gist of the method: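 Fluorescence polarization competition: GST-tagged CIB1 (1 uM final) preincubated with compound 15 min at room temperature, then FITC-labelled alphaIIb peptide (100 nM final) added. After 15 min at room temperature, polarization read at Ex 480/Em 540.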

Test [3] can be described thus: Primary qHTS for inhibitors of nuclear receptor binding SET domain protein 2 (NSD2) in an isogenic RCH-ACV NSD2 p.E1099K mutant (9B) (AID 1645876). Also: nearly all actives have a fitted effect of over 70% in size. Also: potency is read from the fitted curve at half-maximal effect.
Test [4] is described as follows: Primary qHTS for inhibitors of nuclear receptor binding SET domain protein 2 (NSD2) in an RCH-ACV wild type WT cells (2C) (AID 1645877). Also: nearly all actives have a fitted effect of over 70% in size. Also: potency is read from the fitted curve at half-maximal effect.
For test [5], the target named is Glutathione peroxidase 1 (Homo sapiens) (UniProt P07203). As to the kind of experiment: Primary qHTS Assay for Inhibitors of Recombinant Selenoprotein Glutathione Peroxidase 1 (GPX1) (AID 1845191). Also: nearly all actives have a fitted effect of over 65% in size. The gist of the method: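 GR-coupled assay: compounds preincubated 30 min at room temperature with GPX1, then reaction started with CHP; final 10 nM GPX1, 1 mM GSH, 0.5 mM CHP, 0.5 mM NADPH, 100 nM GR, 0.01% BSA, pH 7.5 Tris buffer. NADPH fluorescence (340/450 nm) read at 0 and 15 min.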

For test [6], the target named is Phospholipid hydroperoxide glutathione peroxidase GPX4 (Homo sapiens) (UniProt P36969). As to the kind of experiment: Primary qHTS Assay for Inhibitors of Recombinant Selenoprotein Glutathione Peroxidase 4 (GPX4) (AID 1845192). Also: nearly all actives have a fitted effect of over 65% in size. The conditions noted are these: outcome: dose series up to 50 µM unless noted. In a few lines:
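GR-coupled assay: recombinant GPX4 preincubated 30 min with compound at room temperature; final 200 nM GPX4, 1 mM GSH, 0.5 mM cumene hydroperoxide, 0.5 mM NADPH, 100 nM GR, 0.01% BSA, pH 7.5 Tris. NADPH fluorescence (340/450 nm) read at 0 and 15 min.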

The target of test [7] is Luciferin 4-monooxygenase (Photinus pyralis) (UniProt P08659). As to the kind of experiment: Primary firefly luciferase (FLuc) qHTS assay for identification of artifact compounds. (AID 1845220). Also: nearly all actives have a fitted effect of over 60% in size. The gist of the method:
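Titrated compounds were incubated 15 min at RT, protected from light, with luciferin and ATP at 10 uM; reaction started with 10 nM FLuc, luminescence imaged at 5 min, and concentration-response fitted by Hill equation.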

Test [8] has as its system Nanoluciferase (engineered Oplophorus gracilirostris luciferase). As to the kind of experiment: Primary Nanoluciferase (NLuc) qHTS assay for identification of artifact compounds. (AID 1845222). Also: potency is read from the fitted curve at half-maximal effect. The gist of the method: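 qHTS format, against NLuc in S16 cell-conditioned medium. Nano-Glo substrate 1:100 was added after 15 min at room temperature. Luminescence was taken after a further 5 min.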

Test [9] in a line: Primary redox qHTS assay for identification of artifact compounds. (AID 1845223).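 Also: 0% = DMSO and 100% = reference compound.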 The gist of the method: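 Amplex Red (25 uM) and HRP (250 mU/mL) in HBSS, with compounds for 15 min, then 250 uM DTT for 30 min, room temperature, dark. Fluorescence 525/598 nm read; normalized to DMSO and 10 uM DA3003; Hill fit.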
Test [10] relates to C33A. As to the kind of experiment: Primary qHTS to identify gynecologic anti-cancer compounds using libraries of approved drugs and bioactive compounds (AID 1345084). Also: nearly all actives have a fitted effect of over 55% in size. Also: potency is read from the fitted curve at half-maximal effect. The following applies: Gynecologic cancer cell panel viability, ATPlite luminescence, 48 h; series mostly up to 57.5 µM. In a few lines:
(§1)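 ATP-based viability (ATPlite), 1,000 cells/well, 16 h pre-incubation, 48 h compound at 37 C, 5% CO2, 15 min RT before read.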

In test [11] the test system is CASKI. The test is described as above. The conditions noted are these: Gynecologic cancer cell panel viability, ATPlite luminescence, 48 h; series mostly up to 57.5 µM. The gist of the method: as §1
In test [12] the test system is Es-2. The test is described as above. The following applies: Gynecologic cancer cell panel viability, ATPlite luminescence, 48 h; series mostly up to 57.5 µM. In a few lines:
as §1

Test [13] deals with HeLa. The description is as above. The following applies: Gynecologic cancer cell panel viability, ATPlite luminescence, 48 h; series mostly up to 57.5 µM. The gist of the method:
as §1
In general terms: In ATP-based viability assays light output follows the ATP content of the culture.

In test [14] the test system is Hek293T. The description is as above. The conditions noted are these: Gynecologic cancer cell panel viability, ATPlite luminescence, 48 h, control line for the selectivity index; series mostly up to 57.5 µM. The gist of the method: as §1
Test [15] deals with JEG-3. The test is described as above. The following applies: Gynecologic cancer cell panel viability, ATPlite luminescence, 48 h; series mostly up to 57.5 µM. The gist of the method: as §1
The test system of test [16] is OV90. The test is described as above. The conditions noted are these: Gynecologic cancer cell panel viability, ATPlite luminescence, 48 h; series mostly up to 57.5 µM. In a few lines:
as §1

The test system of test [17] is Tov-21-G. The description is as above. The following applies: Gynecologic cancer cell panel viability, ATPlite luminescence, 48 h; series mostly up to 57.5 µM. In a few lines:
as §1

Test [18] has as its system Tov112D. The description is as above. The conditions noted are these: Gynecologic cancer cell panel viability, ATPlite luminescence, 48 h; series mostly up to 57.5 µM. The gist of the method: as §1
The nature of test [19]: qHTS drug screen for cell cycle checkpoint inhibitors in PARPi-resistant BRCA-mutant ovarian cancer cell lines. (AID 1963452; calls by dose curve). The following applies: PEO1/OlaR viability, CellTiter-Glo luminescence, 96 h, stronger effect = lower value. The gist of the method: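 PEO1, PEO4 and PEO1/OlaR ovarian cancer cells, 600 per well, exposed 96 h at 37C to a dilution series. Viability read by CellTiter-Glo luminescence, normalized to DMSO and empty wells; activity summarized as Z-AUC.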

Test [20] has as its system HaCat. As to the kind of experiment: Cytotoxic Profiling of Annotated Libraries Using Quantitative High-Throughput Screening (AID 1296008). Also: potency is read from the fitted curve at half-maximal effect; nearly all actives have a fitted effect of over 60% in size. The conditions noted are these: Five cell lines viability, CellTiter-Glo ATP luminescence, 48-72 h; max response: stronger effect = lower value. In a few lines:
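Cells exposed to compounds for 48 or 72 hr at 37 degrees Celsius. Viability read as ATP-coupled luminescence with CellTiter-Glo after 10 min at room temperature.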

[21] abbreviates: measured here: PEO1 parental Z-AUC.

Records with an inconclusive call do not appear. Activity calls are given as the source filed them. Unless noted, calls follow the shape of the dose curve; as a rule, active = well fitted curve in the direction sought with a large enough effect; inconclusive = small, poorly fitted or top-dose-only effect, or another doubt; inactive = no such curve, though single readings can be large; an effect the other way counts as inactive or inconclusive.

Potency, outcome and Z-AUC data for eight compounds are collected here from PubChem BioAssay (NCATS).

Chain of Glutathione peroxidase 1 (Homo sapiens) (P07203 whole entry, looked up): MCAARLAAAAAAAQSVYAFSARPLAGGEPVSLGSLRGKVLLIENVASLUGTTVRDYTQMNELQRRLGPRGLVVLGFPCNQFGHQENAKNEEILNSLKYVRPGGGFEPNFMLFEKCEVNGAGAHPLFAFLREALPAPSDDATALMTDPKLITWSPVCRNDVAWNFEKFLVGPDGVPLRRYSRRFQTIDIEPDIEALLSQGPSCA
Chain of Phospholipid hydroperoxide glutathione peroxidase GPX4 (Homo sapiens) (P36969 whole entry, looked up): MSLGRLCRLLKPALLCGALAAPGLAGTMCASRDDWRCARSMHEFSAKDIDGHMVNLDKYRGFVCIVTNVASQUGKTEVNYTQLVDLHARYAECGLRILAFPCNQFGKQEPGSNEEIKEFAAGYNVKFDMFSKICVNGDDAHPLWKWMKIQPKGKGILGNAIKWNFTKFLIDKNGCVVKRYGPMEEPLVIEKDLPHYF
Chain of Calcium and integrin-binding protein 1 (Homo sapiens) (Q99828 whole entry, looked up): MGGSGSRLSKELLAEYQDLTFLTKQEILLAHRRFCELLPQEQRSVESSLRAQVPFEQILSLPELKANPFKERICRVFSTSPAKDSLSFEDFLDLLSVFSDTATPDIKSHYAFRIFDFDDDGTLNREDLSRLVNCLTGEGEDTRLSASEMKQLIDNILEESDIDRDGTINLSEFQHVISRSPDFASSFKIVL

`Cc1cc(C)c(NC(=O)N(Cc2ccc3c(c2)Cc2ccccc2-3)C2CCCCCC2)c(C)c1`: the Potency entry in test [1], in [3], in test [4], in test [5], in test [6] and in test [7] was “inactive” throughout. The Potency result in [8], in test [9], in test [10], in [11], in [12] and in test [13] was “inactive” throughout. The Potency result in test [14], in test [15], in [16], in [17] and in [18] was “inactive” throughout. In test [2], the outcome was inactive.
For the compound `O=c1c(-n2ccnn2)c[nH]n1-c1cc(N2CCOCC2)ncn1`, the result in test [2] was inactive. The results for the Potency in test [3], in [4] and in [20] were 20.9 µM (active), 20.9 µM (active) and 1.86 µM (active), respectively. Besides, the Potency result in test [5] and in test [6] was “inactive” in each case. Besides, the results for the Z-AUC in [19], in test [19] (setting [21]) and in test [19] (measured here: PEO4 Z-AUC) were 1.14 (inactive), 0.854 and 1.55, respectively.
Consider `Cc1cc(C)c(-c2csc(NC(=O)c3ccccc3)n2)c(C)c1`, for which the Potency result in test [1], in [5], in test [6], in [7], in [8] and in test [9] was “inactive” in each case. For the same compound, the Potency entry in [12], in test [13], in test [15], in test [16] and in [17] was “inactive” throughout. In [2], the outcome was inactive. The Potency in test [3] and in test [4] was 4.09 µM (active) in each case.
As to `C=C(C)C(=O)O[C@H]1[C@H]2C(=C)C(=O)O[C@@H]2C[C@@H](C)/C=C\C(=O)[C@](C)(O)[C@@H]1OC(C)=O`, the Potency entry in [1], in test [4], in test [5], in test [6], in test [7] and in test [8] was “inactive” throughout. In [9], the Potency result is “inactive”. In addition, the result in [2] was inactive. The Potency in test [10] was 11.2 µM (active); in [12], 11.2 µM (active); in test [15], 10 µM (active); in test [17] it was 7.94 µM (active).
In the case of `Cc1cc(N=Nc2ccc(S(=O)(=O)Nc3ccccn3)cc2)c(N)cc1O`, the Potency entry in test [1], in test [5], in test [9], in test [10] and in test [15] was “inactive” throughout. Further, the Potency in test [3] was 8.17 µM (active); in test [4] it was 5.78 µM (active); in [13], 4.47 µM (active).
Consider `CNCCN(C)Cc1cn[nH]c1-c1ccc(OC2CC(OCCC3CCOCC3)C2)cc1` (stereo not given), for which the outcome in test [2] was inactive. For the same compound, the Potency result in test [5] and in [6] was “inactive” throughout. Also, the Z-AUC in test [19] is -0.683 (inactive); in test [19] (setting [21]) it was -1; in test [19] (measured here: PEO4 Z-AUC) it was -0.979.
Consider `Cc1nc(C)c2c(n1)N(Cc1ccc(-c3ccccc3-c3nn[nH]n3)cc1)C(=O)CC2`, for which the Potency result in [1], in test [3], in [4], in [5], in test [6] and in test [7] was “inactive” throughout. Also, the Potency entry in [9], in test [10], in test [11], in test [12], in test [13] and in test [14] was “inactive” in each case. In addition, the Potency entry in test [15], in test [16], in test [17] and in test [18] was “inactive” each time. The outcome in [2] was inactive. Besides, the Potency in [8] was 21.3 µM (active).
For the compound `Nc1nc(NCC2CCC(CNS(=O)(=O)c3cccc4ccccc34)CC2)nc2ccccc12` (stereo not given), the Potency result in test [1], in test [5], in test [6], in test [7], in test [9] and in test [10] was “inactive” throughout. Further, the Potency result in test [11], in [12], in [13], in test [14], in test [15] and in test [17] was “inactive” each time. In addition, the result in [2] was inactive. Also, the Potency in test [3] is 4.09 µM (active); in test [4], 2.58 µM (active).
